Measured values from PubChem BioAssay (Tox21).
Unmarked numbers belong to inactive results. Entries that show only a call come without a potency. Calls of active or inactive are those of the source. Unless noted, calls follow the shape of the dose curve; as a rule, active = well fitted curve in the direction sought with a large enough effect in the repeat runs; inconclusive = weak or mixed curves; inactive = no such curve, though single readings can be large; an effect the other way counts as inactive or inconclusive.

Assays:
[1] = qHTS assay to identify small molecule antagonists of the glucocorticoid receptor (GR) signaling pathway - cell viability counter screen (AID 720693); also: nearly all actives have a fitted effect of over 55% in size
[2] = qHTS assay for identifying genotoxic compounds that show differential cytotoxicity against isogenic chicken DT40 cell lines with known DNA damage response pathways - Rev3 mutant cell line (AID 743014); also: nearly all actives have a fitted effect of over 55% in size; also: potency is read from the fitted curve at half-maximal effect
[3] = qHTS assay to identify small molecule antagonists of the androgen receptor (AR) signaling pathway - cell viability counter screen (AID 743033; also: nearly all actives have a fitted effect of over 45% in size)
[4] = qHTS assay to identify small molecule antagonists of the androgen receptor (AR) signaling pathway using the MDA cell line - cell viability counter screen (AID 743041; also: nearly all actives have a fitted effect of over 45% in size)
Method in brief: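 Cytotoxicity counter screen: MDA-kb2 AR-luc cells, compound + R1881, 16 h, 37C, 0% CO2; CellTiter-Fluor added at 15.5 h, fluorescence read after 30 min.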

[5] = qHTS assay to identify small molecule antagonists of the thyroid receptor (TR) signaling pathway - cell viability counter screen (AID 743064); also: nearly all actives have a fitted effect of over 50% in size; also: potency is read from the fitted curve at half-maximal effect
Method in brief: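 Counter screen for cytotoxicity: compound plus T3 (1 nM final) on GH3.TRE-Luc cells, 23.5 h at 37 °C, then fluorescence viability readout with CellTiter-Fluor.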

[6] = biological target: Estrogen receptor (Homo sapiens) (UniProt P03372); experiment: qHTS assay to identify small molecule antagonists of the estrogen receptor alpha (ER-alpha) signaling pathway (AID 743069; active = well fitted curve in the direction sought with a large enough effect in the signal ratio in the repeat runs, not every such curve was filed as active; inconclusive = weak or mixed curves, or effect the other way; inactive = no such curve, though single readings can be large or run the other way; the % refers to the signal ratio; also: potency is read from the fitted curve at half-maximal effect)
Estrogen receptor (Homo sapiens), sequence (P03372 whole entry, looked up): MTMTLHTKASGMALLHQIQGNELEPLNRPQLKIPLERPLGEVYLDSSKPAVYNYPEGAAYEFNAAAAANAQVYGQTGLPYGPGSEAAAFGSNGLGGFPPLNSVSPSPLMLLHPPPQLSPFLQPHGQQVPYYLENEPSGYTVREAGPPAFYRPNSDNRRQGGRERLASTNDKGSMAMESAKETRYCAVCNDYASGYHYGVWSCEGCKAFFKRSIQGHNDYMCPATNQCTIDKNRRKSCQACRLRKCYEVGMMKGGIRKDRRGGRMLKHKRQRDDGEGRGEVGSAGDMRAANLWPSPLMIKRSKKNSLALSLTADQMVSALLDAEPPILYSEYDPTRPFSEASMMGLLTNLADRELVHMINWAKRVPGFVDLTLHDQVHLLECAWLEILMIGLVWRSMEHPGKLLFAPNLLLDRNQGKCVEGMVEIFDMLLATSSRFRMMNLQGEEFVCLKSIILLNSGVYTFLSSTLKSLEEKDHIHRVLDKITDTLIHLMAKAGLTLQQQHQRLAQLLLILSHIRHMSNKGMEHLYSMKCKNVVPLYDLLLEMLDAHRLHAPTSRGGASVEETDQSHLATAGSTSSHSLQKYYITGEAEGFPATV
Method in brief: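 Beta-lactamase FRET fluorescence is read after 2 hr at room temperature with LiveBLAzer B/G substrate. Before that, ER-alpha-bla HEK293 cells sit 4 hr after plating, then receive compound plus 17beta-estradiol and incubate 18 hr at 37C.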

[7] = qHTS assay to identify small molecule antagonists of the estrogen receptor alpha (ER-alpha) signaling pathway - cell viability counter screen (AID 743074; calls by dose curve;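 also: HEK293 cells carrying ER-alpha-UAS-bla reporter stimulated with 17beta-estradiol; nearly all actives have a fitted effect of over 45% in size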)
[8] = biological target: Estrogen receptor (Homo sapiens) (UniProt P03372); experiment: qHTS assay to identify small molecule agonists of the estrogen receptor alpha (ER-alpha) signaling pathway (AID 743075; calls by dose curve;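 also: HEK293 GripTite cells with ER-alpha and UAS-driven beta-lactamase reporter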)
[9] = biological target: Estrogen receptor (Homo sapiens) (UniProt P03372); experiment: qHTS assay to identify small molecule agonists of the estrogen receptor alpha (ER-alpha) signaling pathway using the BG1 cell line (AID 743079); also: nearly all actives have a fitted effect of over 20% in size
[10] = qHTS assay to identify small molecule antagonists of the estrogen receptor alpha (ER-alpha) signaling pathway using the BG1 cell line (AID 743080; calls by dose curve; also: series mostly up to about 70 µM; nearly all actives have a fitted effect of over 25% in size)
Method in brief: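 Antagonist mode: compounds in DMSO were pinned onto BG1-Luc-4E2 cells alongside 17beta-estradiol agonist, incubated 21.5 h, and ERE-driven luciferase measured with ONE-Glo. Cytotoxicity was multiplexed using CellTiter-Fluor fluorescence.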

[11] = qHTS assay to identify small molecule antagonists of the estrogen receptor alpha (ER-alpha) signaling pathway using the BG1 cell line - cell viability counter screen (AID 743081);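 also: compound given together with 17beta-estradiol as the ER stimulus; series mostly up to about 70 µM; nearly all actives have a fitted effect of over 45% in size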
Aromatase (Homo sapiens) = Aromatase (Homo sapiens) (UniProt P11511); experiment: qHTS assay to identify aromatase inhibitors (AID 743083); also: series mostly up to about 70 µM; nearly all actives have a fitted effect of over 55% in size
Aromatase (Homo sapiens), sequence (P11511 whole entry, looked up): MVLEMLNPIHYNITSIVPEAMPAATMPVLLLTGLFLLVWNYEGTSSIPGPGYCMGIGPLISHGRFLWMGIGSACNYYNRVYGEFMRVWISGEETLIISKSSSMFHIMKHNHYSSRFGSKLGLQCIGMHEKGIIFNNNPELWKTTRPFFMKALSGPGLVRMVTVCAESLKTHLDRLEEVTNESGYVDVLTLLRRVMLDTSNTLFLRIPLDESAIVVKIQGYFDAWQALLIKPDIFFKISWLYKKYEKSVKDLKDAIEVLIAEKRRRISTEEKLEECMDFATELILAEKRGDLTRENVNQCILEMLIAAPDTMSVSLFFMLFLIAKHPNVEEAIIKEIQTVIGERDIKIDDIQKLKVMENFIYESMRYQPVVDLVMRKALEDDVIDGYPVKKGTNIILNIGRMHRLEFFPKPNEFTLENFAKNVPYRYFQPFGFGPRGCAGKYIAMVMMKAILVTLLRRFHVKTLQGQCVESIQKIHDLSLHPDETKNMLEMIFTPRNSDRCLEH

[12] = qHTS assay for identifying genotoxic compounds that show differential cytotoxicity against isogenic chicken DT40 cell lines with known DNA damage response pathways - wild type cell line (AID 743012); also: nearly all actives have a fitted effect of over 60% in size; also: potency is read from the fitted curve at half-maximal effect
Method in brief: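 Viability of DNA repair-proficient chicken DT40 cells was assessed by CellTiter-Glo luminescence following 40 h compound exposure at 37 C/5% CO2.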

[13] = biological target: Androgen receptor (Homo sapiens) (UniProt P10275); experiment: qHTS assay to identify small molecule agonists of the androgen receptor (AR) signaling pathway (AID 743036; active = well fitted activation curve with a large enough effect in the signal ratio in the repeat runs, with a control signal flat, not every such curve was filed as active; inconclusive = weak or mixed curves, or effect the other way; inactive = no such curve, though single readings can be large or run the other way; the % refers to the signal ratio)
Androgen receptor (Homo sapiens), sequence (P10275 whole entry, looked up): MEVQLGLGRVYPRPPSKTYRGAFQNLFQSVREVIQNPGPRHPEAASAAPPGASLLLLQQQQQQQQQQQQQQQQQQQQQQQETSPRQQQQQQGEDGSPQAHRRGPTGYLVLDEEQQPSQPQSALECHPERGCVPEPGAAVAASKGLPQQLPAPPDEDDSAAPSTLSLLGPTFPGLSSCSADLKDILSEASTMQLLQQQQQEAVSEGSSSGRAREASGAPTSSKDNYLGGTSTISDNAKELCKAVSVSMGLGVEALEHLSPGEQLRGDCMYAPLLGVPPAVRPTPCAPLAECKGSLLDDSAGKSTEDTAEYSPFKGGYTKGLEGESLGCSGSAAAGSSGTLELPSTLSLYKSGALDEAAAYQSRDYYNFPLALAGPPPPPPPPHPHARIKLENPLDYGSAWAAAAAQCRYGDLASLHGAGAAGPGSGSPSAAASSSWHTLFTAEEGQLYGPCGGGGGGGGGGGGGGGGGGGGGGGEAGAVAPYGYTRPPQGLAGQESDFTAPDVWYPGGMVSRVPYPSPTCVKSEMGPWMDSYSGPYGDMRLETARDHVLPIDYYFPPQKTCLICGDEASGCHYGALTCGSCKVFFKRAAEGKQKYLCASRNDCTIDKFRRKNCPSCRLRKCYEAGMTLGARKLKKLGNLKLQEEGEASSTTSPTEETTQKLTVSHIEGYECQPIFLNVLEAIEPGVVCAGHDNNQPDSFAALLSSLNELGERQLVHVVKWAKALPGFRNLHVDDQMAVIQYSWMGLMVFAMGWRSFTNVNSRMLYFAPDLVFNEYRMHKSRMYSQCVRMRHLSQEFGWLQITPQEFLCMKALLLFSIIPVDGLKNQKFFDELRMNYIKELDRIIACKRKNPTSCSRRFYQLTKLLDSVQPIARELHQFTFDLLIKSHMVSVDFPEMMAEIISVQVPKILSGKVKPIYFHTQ
Method in brief: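 In this Tox21 qHTS, 2,000 HEK293 AR-bla cells per well were incubated with compounds for 16 h at 37C and 5% CO2. Fluorescence intensity was recorded 2 h after adding LiveBLAzer B/G FRET substrate at room temperature.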

[14] = biological target: Androgen receptor (Homo sapiens) (UniProt P10275); experiment: qHTS assay to identify small molecule agonists of the androgen receptor (AR) signaling pathway using the MDA cell line (AID 743040; also: nearly all actives have a fitted effect of over 20% in size)
Method in brief: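 Luciferase read-out, ONE-Glo, 30 min RT. Cells: MDA-kb2 AR-luc, MMTV promoter with AR and GR response elements. Compound exposure 16 h, 37C, 0% CO2, after 5 h pre-incubation. qHTS agonist mode.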

[15] = qHTS assay to identify small molecule antagonists of the thyroid receptor (TR) signaling pathway (AID 743065); also: nearly all actives have a fitted effect of over 55% in size; also: potency is read from the fitted curve at half-maximal effect
Method in brief: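 GH3.TRE-Luc rat pituitary cells (two TREs driving luciferase) were dosed with compound, then stimulated with 1 nM T3 (final) for 23.5 h at 37 C. ONE-Glo luminescence was the read-out, with CellTiter-Fluor fluorescence as the cytotoxicity counter-screen.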

[16] = test system: thyroid hormone receptor (rat, GH3 cells); experiment: qHTS assay to identify small molecule agonists of the thyroid receptor (TR) signaling pathway (AID 743066; calls by dose curve)
[17] = qHTS assay for identifying genotoxic compounds that show differential cytotoxicity against isogenic chicken DT40 cell lines with known DNA damage response pathways - Rad54/Ku70 mutant cell line (AID 743015); also: nearly all actives have a fitted effect of over 60% in size; also: potency is read from the fitted curve at half-maximal effect
[18] = biological target: Androgen receptor (Homo sapiens) (UniProt P10275); experiment: qHTS assay to identify small molecule antagonists of the androgen receptor (AR) signaling pathway using the MDA cell line (AID 743042)
Method in brief: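 MDA-kb2 breast carcinoma cells carrying MMTV-luciferase (AR/GR responsive) were co-treated with compounds and the agonist R1881 for 16 h at 37C. Inhibition read as ONE-Glo luminescence; CellTiter-Fluor fluorescence measured in parallel for cytotoxicity.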

Structure (SMILES)	Potency [1]	Potency [2]	Potency [3]	Potency [4]	Potency [5]	Potency [6]	Potency [7]	Potency [8]	Potency [9]	Potency [10]	Potency [11]	Potency (Aromatase (Homo sapiens))	Potency [12]	Potency [13]	Potency [14]	Potency [15]	Potency [16]	Potency [17]	Potency [18]
CC1=CC=C(C(C)C)CC1	inactive	inactive	inactive	inactive	inactive	inactive	inactive	inactive	inactive	inactive	inactive	inactive							
C[N+]1(CC2COC(c3ccccc3)(C3CCCCC3)O2)CCCCC1 (stereo not drawn)	inactive		inactive			inactive	inactive	inactive	inactive	inactive	inactive	inactive	2.66 µM (active)						
Cc1cc(N)c2cc(NC(=O)Nc3ccc4nc(C)cc(N)c4c3)ccc2n1	inactive	21.1 µM (active)	inactive		29.8 µM (active)		inactive				inactive	inactive		inactive	inactive	29.8 µM (active)	inactive		
Cc1cccc(Nc2ccccc2)c1	inactive	30.6 µM (active)					inactive				inactive			inactive	inactive		inactive	48.6 µM (active)	
CCCCCCCCCCCCCCOS(=O)(=O)O	inactive			inactive		inactive	inactive	inactive	inactive	inactive	inactive	inactive	inactive			48.6 µM (active)	inactive		
CC(=O)[O][Al]	inactive	inactive	inactive	inactive	inactive		inactive				inactive	inactive					inactive	inactive	
CCCCCCCC/C=C\CCCCCCCC(=O)OCC	inactive		inactive	inactive			inactive				inactive	inactive	inactive			inactive	inactive		
O=C(Nc1ccccc1)c1ccccc1O	inactive				inactive						inactive	inactive	48.6 µM (active)		inactive	61.1 µM (active)	inactive	30.6 µM (active)	
CCCCCCCCCCO[C@@H]1O[C@H](CO)[C@@H](O)[C@H](O)[C@H]1O	inactive	61.1 µM (active)		inactive	inactive	inactive	inactive	inactive	inactive	inactive	inactive	inactive					inactive	61.1 µM (active)	
CN(C)CCN(Cc1ccc(Cl)cc1)c1ccccn1	inactive		inactive		11.4 µM (active)		inactive				inactive	inactive	12.7 µM (active)			10.1 µM (active)	inactive		
O=C(O)c1ccco1	inactive	inactive	inactive			inactive	inactive	inactive	inactive	inactive	inactive	inactive				inactive	inactive	inactive	
CCCCCCCCCCCCCCCCCCOS(=O)(=O)O			inactive	inactive			inactive	inactive	inactive	inactive	inactive					48.6 µM (active)	inactive	inactive	
CC(C)(O)c1ccc(CNC(=O)c2cccnc2Oc2ccc(F)cc2)cc1	inactive			inactive	inactive		inactive				inactive					inactive	inactive		
COc1ccnc(CS(=O)c2nc3ccc(OC(F)F)cc3[nH]2)c1OC (stereo not drawn)	inactive		inactive	inactive	inactive		inactive	inactive		inactive	inactive	inactive					inactive		
C=C1C(=C/C=C2\CCC[C@]3(C)[C@@H]([C@H](C)/C=C/[C@@H](O)C4CC4)CC[C@@H]23)C[C@@H](O)C[C@@H]1O		11.9 µM (active)	inactive			21.3 µM [inconclusive] (active)	inactive	inactive	inactive		inactive	inactive	11.9 µM (active)	inactive	inactive	26.6 µM (active)		13.3 µM (active)	26.6 µM (active)
CCOc1ccc(O)cc1	inactive	54.5 µM (active)	inactive		inactive		inactive	inactive	inactive	inactive	inactive	inactive				inactive	inactive		
CCc1cc(C2=C(C(=O)O)N(c3ccccc3C(F)(F)F)S(=O)(=O)c3ccccc32)cc2c1OCO2	inactive		inactive	inactive	2.41 µM (active)		inactive									inactive	inactive		
COc1cc(Cl)c(OC)cc1N	inactive		inactive		inactive						inactive	inactive							
COc1cc2nc(N3CCN(C(=O)C4COc5ccccc5O4)CC3)nc(N)c2cc1OC (stereo not drawn)	inactive	inactive	inactive				inactive				inactive					29.8 µM (active)	inactive		
